# FMDV inh = blocks foot and mouth disease virus | FMDV antiviral cell-based qHTS | Potency, µM (doses to about 57.9 µM), without a hit: top-dose activity change, negative = inhibition, actives largely listed as inhibitors | hit rate 1.2% among 410,000; calls by dose curve; tested in HEK293T cells; further: read-out not given here; potency means the concentration at half of the fitted maximal effect; nearly all actives have a fitted effect of over 45% in size
# MARV entry inh = blocks Marburg virus binding to or entry into cells | Potency, µM (titrated, usually from 37.8 µM), without a hit: top-dose activity change, negative = inhibition, most hits filed as inhibitors | hit rate 1.8% among 300,000 | Marburg virus pseudotyped entry inhibition, cell reporter; calls by dose curve; tested in HEK293 cells; further: potency means the concentration at half of the fitted maximal effect
# HCMV antiviral = blocks human cytomegalovirus replication; HFF cells, HCMV-luciferase reporter, 72 h; active compounds read low; activity change, negative = inhibition, % at 57.5 µM; hit rate 4.5% among 410,000; AID 1259415; in the data active means activity change below about -60%; inconclusive means no clear call, values can overlap the other calls; inactive means above about -39%
#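 Human foreskin fibroblasts infected with luciferase-reporter HCMV at MOI 1 PFU/cell, compounds at two doses. Luciferase measured 72 h post infection; normalized to buffer-only basal and Salinomycin (10uM) controls.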
# HCV inh = blocks hepatitis C virus | Huh7.5.1 HCVcc-Cre infection, luciferase reporter, 44 h | Potency, µM (top dose mostly 41.8 µM), for inactives: at the highest dose activity change, negative = inhibition, most hits filed as inhibitors | hit rate 3.4% among 340,000; active means well fitted inhibition curve with a large enough effect; inconclusive means small, poorly fitted or top-dose-only effect, or another doubt; inactive means no such curve, though single readings can be large or run the other way; further: potency means the concentration at half of the fitted maximal effect
#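 Seed cells (1,000/well) for 4 h; treat with compound and infect with HCVcc-Cre, moi about 0.5. Incubate 44 h, then detect luciferase activity.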
# Lassa entry inh = inhibitors of Lassa virus binding or cell entry | Lassa virus pseudotype entry inhibition, cell reporter | Potency, µM (doses to about 37.9 µM), for inactives: at the top dose activity change, negative = inhibition, actives largely listed as inhibitors | hit rate 1.2% among 300,000; calls by dose curve; tested in HEK293 cells; further: potency means the concentration at half of the fitted maximal effect; nearly all actives have a fitted effect of over 50% in size
# * marks the source's active call; other numbers are inactive results; ? = inconclusive; / = no result given; ! = not confirmed by another sample; [ ] = remark or other dose. Hits are enriched below; roughly 7.9% of the tested compounds scored in any of these assays. On the % scale 0 is the no-effect control and ±100 the full control effect.
SMILES,FMDV inh,MARV entry inh,HCMV antiviral,HCV inh,Lassa entry inh
Cc1cc(C)cc(Nc2nc(-c3ccc(S(=O)(=O)N4CCCC4)cc3)cs2)c1,?,?,-77.1*,10µM*,?
COCCN1C(=NCC(C)C)NC(c2ccccc2)C(C(=O)OC)=C1C (stereo not given),/,28.6%[14.2 µM],/,/,?
O=C(N/N=C/c1ccc[nH]1)c1ccc(O)cc1,25.4%,?,-16.3,-4.8%,?
CC(C)N1CCC(N2CCN(Cc3ccc(-c4ccc(Cl)cc4)o3)CC2CCO)CC1 (stereo not given),-15.1%,3.16µM*,29.4,3.98µM*,?
COCC(=O)Nc1cc(C(=O)N2CCC(c3ccccc3)CC2)cc2nc(-c3ccccc3)n(C)c12,21.8%,/,/,/,/
COc1ccc(NC(=S)NC(NC(=O)c2cccc(Cl)c2)C(Cl)(Cl)Cl)c([N+](=O)[O-])c1 (stereo not given),-24.3%,-8.0%,-88.0*,11.2µM*!,?
COc1cccc(NC(=O)CCNS(=O)(=O)c2ccc3c(c2)CCCC(=O)N3)c1,-9.2%,/,-4.0,/,9.8%[46.1 µM]
COc1ccccc1CNCC(=O)Nc1cc(S(=O)(=O)N2CCOCC2)ccc1Cl,25.1µM*,?,-21.0,?,?
Cc1ccc(OCCn2cc(/C(N)=N/O)c3ccccc32)cc1C,?,-27.3%,44.3,?,3.4%
N#CC12COC3(CCCCC3C1(C#N)C#N)OC2=N (stereo not given),28.2µM*,?,15.7,-11.0%,1.5%
COc1ccc(-c2csc(NC(=O)c3cc(C)oc3C)n2)cc1OC,?,?,-8.4,?,?
O=C(N/N=C\c1cccc(OC(=O)c2ccco2)c1)c1ccc2c(c1)OCO2,?,?,15.8,4.4%,14.6µM*
Cc1ccc(CN2CCC(CO)(CC3CCCCO3)CC2)o1 (stereo not given),6.7%,12.4%[46.1 µM],15.7,-1.5%,5.5%
CCCCC(=O)Nc1ccc2c(c1)oc1ccccc12,59.7%,-1.0%,158.8,?,?
Nc1ncnc(N)c1N=Nc1ccccc1,-22.1%,5.01µM*,-64.1*,-28.0%,?
Cc1cc(NC(=O)CS(=O)(=O)c2cn(Cc3cccc(F)c3)c3ccccc23)no1,39.8µM*,?,-34.0,?,?
COc1ccc(-c2sc3ccccc3c2/C=C/c2ccc(OC)c(OC)c2)cc1,1.0%,/,-20.1,-1.3%,/
COc1ccc(C2/C=C\CN(C(=O)OCC3c4ccccc4-c4ccccc43)CC(=O)N2Cc2cccc(F)c2)cc1 (stereo not given),-25.8%,/,-12.4,10µM*,/
O=S(=O)(c1ccccc1)c1cnn(-c2ccccc2)c1-c1ccc(F)cc1,?,?,-61.5*,?,-13.9%
COc1ccccc1CNc1nc(NCCOc2ccccc2)c2sccc2n1,-3.4%,/,-39.0,/,/
COc1ccc(NC(=O)CN2CCCC2c2cccs2)cc1S(=O)(=O)N1CCCCC1 (stereo not given),39.8µM*,/,?,?,/
CCCCN(C)CCNC(=O)c1c2c(nc3ccccc13)C(=O)N(C1CCCCC1)C2,-6.4%,/,31.2,/,-0.9%[46.1 µM]
COc1ccc2c(c1)[C@@H](NC(=O)C(F)(F)F)C1CCCCC21c1ccccc1 (stereo not given in full),/,-4.1%[14.2 µM],/,/,/
Cc1ccc(-c2cc(=O)c3cc(C)ccc3[nH]2)cc1,-44.6%,8.2µM*,0.5,?,14.6µM*
CN(C)CCCNC(=O)/C(=N\O)c1ccccc1,0.0%,12.7%,3.5,10.3%,-0.2%
SMILES,FMDV inh,MARV entry inh,HCMV antiviral,HCV inh,Lassa entry inh
CC(C)Oc1ccc(S(=O)(=O)N2CCOCC2)cc1NC(=O)CCCSc1ccccc1,-6.8%,?,-24.8,11.2µM*,-20.7%
CSc1ncccc1C(=O)NCCN1Cc2ccccc2OC(c2ccccc2F)C1 (stereo not given),7.3%,/,/,/,/
CCCNC(=O)/C=C/c1ccc(C(C)C)cc1,48.1%,?,22.0,-8.8%,18.4µM*
CC(=O)Nc1cc(-c2cccnc2)cn2c(-c3cccc(C(F)(F)F)c3)cnc12,-12.3%,/,-62.0*,/,/
O=C(CN1C(=O)CSc2ccc(S(=O)(=O)N3CCCC3)cc21)NCc1ccc(Cl)cc1,-3.3%,/,45.9,/,-5.0%[46.1 µM]
O=C(O)/C=C/C(=O)c1ccc2c(c1)CCc1ccccc1-2,?,/,-60.7*,12.6µM*,/
NC(=O)CC(NC(=O)Cc1cccc2ccccc12)c1ccc(NC2CCCCCC2)c([N+](=O)[O-])c1 (stereo not given),-5.2%,/,-35.8,?,/
COc1ccc(NC(=O)CCN2CCN(CCO)CC2)c(OC)c1,-9.4%,-26.4%[46.1 µM],13.6,/,-1.5%[46.1 µM]
CC(=O)Nc1sc2c(c1C(c1ccccc1)N1CCOCC1)CCCC2 (stereo not given),?,7.2%,-28.3,35.8%,19.6%
O=C(O)c1cc(-c2c[nH]c3ccccc23)nc2ccc3ccccc3c12,17.3%,-4.9%[46.1 µM],139.8,10.2%,-17.6%
O=C(Nc1nc2ccc(Br)cc2s1)c1ccco1,11.6%,?,114.8,-16.8%,?
Cc1ccc(OCCCC(=O)Nc2ccc(Cl)c(S(=O)(=O)N3CCOCC3)c2)cc1,?,/,-22.1,7.08µM*,/
CCOc1ccc(C(=O)Nc2cc(C)ccn2)cc1,-87.8%,?,-64.8*,-11.4%,?
C=C1Cc2c(Cl)cc3[nH]c4c5c3c2[C@@]2(O)[C@@H]1C[C@@H]2C(C)(C)O[C@H]5[C@@H]1CC[C@@]2(O)[C@@]35O[C@@H]3[C@@H](O)[C@@H](C(=O)O)O[C@H]5CC[C@]2(C)[C@@]41C,-5.7%,/,/,/,/
Cc1ccc2nc(-c3ccc(O)cc3)c(Nc3ccc4c(c3)OCCO4)n2c1,28.9%,21.8%[46.1 µM],60.5,-26.4%,-4.7%[46.1 µM]
C=CCCCN1C=C(C(=O)OCC)C(c2ccccc2)NC1=O (stereo not given),/,-10.8%[14.2 µM],/,/,/
CCN(CCCNc1ncnc2nc[nH]c12)c1cccc(C)c1,?,/,-76.0*,?,/
COc1cc(NC(=O)CSc2nnc3ccccn23)cc(OC)c1,-8.5%,/,41.5,8.6%,/
CCn1nc([N+](=O)[O-])c(C(C#N)c2nc3cc(C(F)(F)F)ccc3s2)c(Cl)c1=O (stereo not given),2µM*,-19.1%,?,11.2µM*,9.8%
COc1ccc(Oc2ccc(/C=N/NC(=O)c3cccnc3)cc2[N+](=O)[O-])cc1,-0.4%,-28.7%[46.1 µM],-80.3*,?,/
COC(=O)c1ccc(N2C(=O)C[C@H](N3CCN(C(=O)c4ccco4)CC3)C2=O)cc1,/,21.5%,/,/,/
COc1ccc(/C=N/NC(=O)c2cccc([N+](=O)[O-])c2)c2ccccc12,-27.9%,/,-26.6,?,/
c1cncc(OC2CCN(Cc3ccc4c(c3)CN(Cc3ccc5c(c3)OCCO5)CCO4)CC2)c1,-19.4%,/,/,/,/
COc1ccc(C(=O)NCc2ccc3c(c2)CCN3C(=O)c2cccc(C)c2)cc1OC,-2.9%,/,10.9,/,?
CC1CCCCN1C(=O)c1ccc2c(c1)N(Cc1ccc(F)cc1)C(=O)c1ccccc1S2(=O)=O (stereo not given),2.8%,-2.4%[46.1 µM],-2.9,/,?

# Source: PubChem
